Tests used:
Assay in all cases: DAPPL (digital affinity profiling via proximity ligation, sequencing); 10 mM Tris-HCl pH 7.5, 50 mM NaCl, 1 mM DTT, 4% glycerol, room temperature, 30 min; GST-TFs on glutathione beads, 16-mer random dsDNA library, 0.1% formaldehyde crosslink after washing; high values mean tight binding
[1] = molecular target: T1, FEV (Homo sapiens, UniProt Q99581 1-238); settings: protein: recombinant; tags: N-terminal GST; dsDNA, one strand shown
T1 sequence: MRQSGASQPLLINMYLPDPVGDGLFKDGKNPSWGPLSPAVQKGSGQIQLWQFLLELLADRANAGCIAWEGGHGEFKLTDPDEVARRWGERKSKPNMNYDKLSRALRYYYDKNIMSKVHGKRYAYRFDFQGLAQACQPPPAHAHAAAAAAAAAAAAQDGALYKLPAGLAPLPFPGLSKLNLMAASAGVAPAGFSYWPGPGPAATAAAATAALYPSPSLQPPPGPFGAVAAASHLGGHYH
Outline: (§1)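 Binding signal is each hexamer's read frequency for a factor divided by its frequency in the tag-only sample. The factors were GST-fused human transcription factors from yeast, captured on glutathione beads, DNA-barcoded and pooled with that sample. Pools were incubated with 200 nmole of a random double-stranded 16-mer DNA library in Tris/NaCl/DTT/glycerol buffer at room temperature for 30 min, then washed, crosslinked with 0.1% formaldehyde, proximity-ligated with BsaI/T4 ligase (1 h, 37 °C), PCR-amplified and sequenced on an Illumina NextSeq500.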

[2] = molecular target: ETV5 (Homo sapiens, UniProt P41161 1-510); settings: protein: recombinant; tags: N-terminal GST; dsDNA, one strand shown
Outline: as §1

[3] = molecular target: HSF1 (Homo sapiens, UniProt Q00613 1-529); settings: protein: recombinant; tags: N-terminal GST; chain copies: 3; dsDNA, one strand shown
Outline: as §1

[4] = molecular target: T2, SPIC (Homo sapiens, UniProt Q8N5J4 1-248); settings: protein: recombinant; tags: N-terminal GST; dsDNA, one strand shown
T2 sequence: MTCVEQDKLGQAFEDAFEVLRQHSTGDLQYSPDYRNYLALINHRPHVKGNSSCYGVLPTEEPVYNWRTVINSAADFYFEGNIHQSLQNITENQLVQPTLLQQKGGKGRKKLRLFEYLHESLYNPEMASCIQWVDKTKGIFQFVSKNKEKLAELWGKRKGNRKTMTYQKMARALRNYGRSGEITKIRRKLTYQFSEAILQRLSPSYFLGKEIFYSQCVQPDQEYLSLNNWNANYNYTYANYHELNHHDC
Outline: as §1

[5] = molecular target: ELF4 (Homo sapiens, UniProt Q99607 1-663); settings: protein: recombinant; tags: N-terminal GST; dsDNA, one strand shown
Outline: as §1

[6] = molecular target: T3, ELK4 (Homo sapiens, UniProt P28324-2 1-405); settings: protein: recombinant; tags: N-terminal GST; dsDNA, one strand shown
T3 sequence: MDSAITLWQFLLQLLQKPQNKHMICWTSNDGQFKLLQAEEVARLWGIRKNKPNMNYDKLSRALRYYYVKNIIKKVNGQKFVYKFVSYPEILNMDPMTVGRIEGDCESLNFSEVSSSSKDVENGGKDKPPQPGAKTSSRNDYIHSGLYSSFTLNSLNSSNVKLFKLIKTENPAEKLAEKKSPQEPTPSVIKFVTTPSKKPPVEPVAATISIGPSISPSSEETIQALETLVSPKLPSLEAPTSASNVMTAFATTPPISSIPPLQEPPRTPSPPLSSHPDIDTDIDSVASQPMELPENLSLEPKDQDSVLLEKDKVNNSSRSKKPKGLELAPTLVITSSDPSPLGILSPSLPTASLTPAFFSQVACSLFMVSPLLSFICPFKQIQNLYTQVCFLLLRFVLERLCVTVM
Outline: as §1

[7] = molecular target: T4, ETV2 (Homo sapiens, UniProt O00321 1-342); settings: protein: recombinant; tags: N-terminal GST; dsDNA, one strand shown
T4 sequence: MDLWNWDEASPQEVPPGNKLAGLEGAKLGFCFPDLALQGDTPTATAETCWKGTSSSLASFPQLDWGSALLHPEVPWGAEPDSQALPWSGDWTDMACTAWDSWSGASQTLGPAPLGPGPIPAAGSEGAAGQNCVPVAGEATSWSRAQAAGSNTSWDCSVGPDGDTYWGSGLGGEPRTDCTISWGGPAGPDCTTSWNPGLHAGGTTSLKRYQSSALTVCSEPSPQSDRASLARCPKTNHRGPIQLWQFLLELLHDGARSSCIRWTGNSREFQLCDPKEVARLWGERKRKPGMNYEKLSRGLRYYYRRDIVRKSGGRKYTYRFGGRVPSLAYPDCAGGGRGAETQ
Outline: as §1

[8] = molecular target: T5, ELF3 (Homo sapiens, UniProt P78545 1-371); settings: protein: recombinant; tags: N-terminal GST; dsDNA, one strand shown
T5 sequence: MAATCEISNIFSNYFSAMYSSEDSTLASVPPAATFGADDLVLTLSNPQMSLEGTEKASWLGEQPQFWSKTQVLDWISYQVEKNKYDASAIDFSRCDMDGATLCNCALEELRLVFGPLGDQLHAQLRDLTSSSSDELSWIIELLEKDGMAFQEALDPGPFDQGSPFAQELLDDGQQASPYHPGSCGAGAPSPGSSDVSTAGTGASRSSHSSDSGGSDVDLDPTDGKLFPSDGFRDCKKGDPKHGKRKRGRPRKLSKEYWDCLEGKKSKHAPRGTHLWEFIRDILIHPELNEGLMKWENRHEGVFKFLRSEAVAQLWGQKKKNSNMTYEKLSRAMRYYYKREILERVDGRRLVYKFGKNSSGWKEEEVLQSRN
Outline: as §1

[9] = molecular target: CRX (Homo sapiens, UniProt O43186 1-299); settings: protein: recombinant; tags: N-terminal GST; dsDNA, one strand shown
Outline: as §1

[10] = molecular target: ETV1 (Homo sapiens, UniProt P50549 1-477); settings: protein: recombinant; tags: N-terminal GST; dsDNA, one strand shown
Outline: as §1

[11] = molecular target: T6, ERF (Homo sapiens, UniProt P50548 1-548); settings: protein: recombinant; tags: N-terminal GST; dsDNA, one strand shown
T6 sequence: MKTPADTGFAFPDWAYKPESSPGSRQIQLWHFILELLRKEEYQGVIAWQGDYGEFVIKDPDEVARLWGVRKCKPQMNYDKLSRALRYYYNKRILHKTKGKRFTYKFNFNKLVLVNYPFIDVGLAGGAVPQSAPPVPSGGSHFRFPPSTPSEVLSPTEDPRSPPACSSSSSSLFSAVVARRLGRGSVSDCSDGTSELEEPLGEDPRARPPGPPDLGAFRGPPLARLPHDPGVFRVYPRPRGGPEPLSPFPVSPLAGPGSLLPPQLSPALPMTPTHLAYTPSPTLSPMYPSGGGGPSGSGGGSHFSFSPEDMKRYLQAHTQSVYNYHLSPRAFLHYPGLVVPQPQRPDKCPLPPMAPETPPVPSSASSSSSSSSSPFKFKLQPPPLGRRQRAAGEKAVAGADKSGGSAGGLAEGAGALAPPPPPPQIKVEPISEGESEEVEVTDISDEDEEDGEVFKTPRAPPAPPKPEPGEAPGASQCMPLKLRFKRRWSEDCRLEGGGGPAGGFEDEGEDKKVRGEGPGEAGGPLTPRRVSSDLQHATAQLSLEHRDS
Outline: as §1

[12] = molecular target: T7, ETV3L (Homo sapiens, UniProt Q6ZN32 1-361); settings: protein: recombinant; tags: N-terminal GST; dsDNA, one strand shown
T7 sequence: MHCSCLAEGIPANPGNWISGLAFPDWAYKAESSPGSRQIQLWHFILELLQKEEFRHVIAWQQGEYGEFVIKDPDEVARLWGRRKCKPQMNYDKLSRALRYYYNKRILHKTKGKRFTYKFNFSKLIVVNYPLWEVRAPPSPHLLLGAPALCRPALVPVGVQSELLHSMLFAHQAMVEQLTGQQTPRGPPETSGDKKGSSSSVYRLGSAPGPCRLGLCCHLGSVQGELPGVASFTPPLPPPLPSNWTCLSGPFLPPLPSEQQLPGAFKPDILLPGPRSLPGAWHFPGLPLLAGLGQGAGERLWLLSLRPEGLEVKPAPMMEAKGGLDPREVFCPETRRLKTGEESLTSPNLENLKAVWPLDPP
Outline: as §1

[13] = molecular target: T8, ETS2 (Homo sapiens, UniProt P15036 1-469); settings: protein: recombinant; tags: N-terminal GST; dsDNA, one strand shown
T8 sequence: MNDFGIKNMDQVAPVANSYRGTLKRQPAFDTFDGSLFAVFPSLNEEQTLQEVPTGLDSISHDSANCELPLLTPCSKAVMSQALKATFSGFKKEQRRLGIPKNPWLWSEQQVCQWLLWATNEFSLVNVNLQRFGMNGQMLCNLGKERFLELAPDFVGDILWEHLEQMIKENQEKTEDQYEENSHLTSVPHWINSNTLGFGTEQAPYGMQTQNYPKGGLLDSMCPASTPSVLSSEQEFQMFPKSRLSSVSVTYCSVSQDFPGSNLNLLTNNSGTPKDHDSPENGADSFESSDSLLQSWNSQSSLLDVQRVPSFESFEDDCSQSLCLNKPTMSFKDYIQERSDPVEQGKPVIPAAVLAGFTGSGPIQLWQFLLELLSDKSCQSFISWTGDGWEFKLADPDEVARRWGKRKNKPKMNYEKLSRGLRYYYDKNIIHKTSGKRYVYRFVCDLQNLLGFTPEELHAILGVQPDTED
Outline: as §1

[14] = molecular target: T9, SPDEF (Homo sapiens, UniProt O95238 1-335); settings: protein: recombinant; tags: N-terminal GST; dsDNA, one strand shown
T9 sequence: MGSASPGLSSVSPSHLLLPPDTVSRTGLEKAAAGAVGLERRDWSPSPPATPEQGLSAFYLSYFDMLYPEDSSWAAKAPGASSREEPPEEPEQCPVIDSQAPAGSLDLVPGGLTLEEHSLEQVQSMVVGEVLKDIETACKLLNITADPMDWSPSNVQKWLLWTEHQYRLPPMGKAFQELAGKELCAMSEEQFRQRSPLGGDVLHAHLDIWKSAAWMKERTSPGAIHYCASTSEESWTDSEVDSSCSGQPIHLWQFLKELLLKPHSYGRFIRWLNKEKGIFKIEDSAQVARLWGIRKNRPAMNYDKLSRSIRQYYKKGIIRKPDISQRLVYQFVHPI
Outline: as §1

[15] = molecular target: T10, ETV7 (Homo sapiens, UniProt Q9Y603 1-341); settings: protein: recombinant; tags: N-terminal GST; dsDNA, one strand shown
T10 sequence: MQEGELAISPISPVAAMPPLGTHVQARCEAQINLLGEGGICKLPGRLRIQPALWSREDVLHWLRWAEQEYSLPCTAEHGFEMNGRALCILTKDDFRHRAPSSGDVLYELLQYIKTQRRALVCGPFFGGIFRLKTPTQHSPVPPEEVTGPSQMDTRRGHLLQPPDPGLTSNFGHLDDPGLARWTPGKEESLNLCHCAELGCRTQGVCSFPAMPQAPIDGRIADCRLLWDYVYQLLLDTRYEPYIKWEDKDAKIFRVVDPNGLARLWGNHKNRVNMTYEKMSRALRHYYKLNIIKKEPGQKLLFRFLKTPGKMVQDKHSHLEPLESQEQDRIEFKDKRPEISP
Outline: as §1

[16] = molecular target: T11, ELF5 (Homo sapiens, UniProt Q9UKW6-2 1-255); settings: protein: recombinant; tags: N-terminal GST; dsDNA, one strand shown
T11 sequence: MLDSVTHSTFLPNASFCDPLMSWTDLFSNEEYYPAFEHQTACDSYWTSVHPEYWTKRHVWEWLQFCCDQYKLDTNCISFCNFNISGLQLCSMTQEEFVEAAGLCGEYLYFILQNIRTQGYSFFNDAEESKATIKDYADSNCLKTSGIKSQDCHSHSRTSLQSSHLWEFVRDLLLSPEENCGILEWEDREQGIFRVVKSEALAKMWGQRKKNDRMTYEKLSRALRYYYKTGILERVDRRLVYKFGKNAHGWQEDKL
Outline: as §1

[17] = molecular target: T12, ETV3 (Homo sapiens, UniProt P41162-2 1-143); settings: protein: recombinant; tags: N-terminal GST; dsDNA, one strand shown
T12 sequence: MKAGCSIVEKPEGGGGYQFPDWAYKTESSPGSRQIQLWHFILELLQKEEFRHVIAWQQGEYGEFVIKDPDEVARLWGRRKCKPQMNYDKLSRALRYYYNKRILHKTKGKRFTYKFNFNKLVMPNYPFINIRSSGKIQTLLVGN
Outline: as §1

[18] = molecular target: ETV6 (Homo sapiens, UniProt P41212 1-452); settings: protein: recombinant; tags: N-terminal GST; dsDNA, one strand shown
Outline: as §1

ELF4, sequence (Q99607 whole entry): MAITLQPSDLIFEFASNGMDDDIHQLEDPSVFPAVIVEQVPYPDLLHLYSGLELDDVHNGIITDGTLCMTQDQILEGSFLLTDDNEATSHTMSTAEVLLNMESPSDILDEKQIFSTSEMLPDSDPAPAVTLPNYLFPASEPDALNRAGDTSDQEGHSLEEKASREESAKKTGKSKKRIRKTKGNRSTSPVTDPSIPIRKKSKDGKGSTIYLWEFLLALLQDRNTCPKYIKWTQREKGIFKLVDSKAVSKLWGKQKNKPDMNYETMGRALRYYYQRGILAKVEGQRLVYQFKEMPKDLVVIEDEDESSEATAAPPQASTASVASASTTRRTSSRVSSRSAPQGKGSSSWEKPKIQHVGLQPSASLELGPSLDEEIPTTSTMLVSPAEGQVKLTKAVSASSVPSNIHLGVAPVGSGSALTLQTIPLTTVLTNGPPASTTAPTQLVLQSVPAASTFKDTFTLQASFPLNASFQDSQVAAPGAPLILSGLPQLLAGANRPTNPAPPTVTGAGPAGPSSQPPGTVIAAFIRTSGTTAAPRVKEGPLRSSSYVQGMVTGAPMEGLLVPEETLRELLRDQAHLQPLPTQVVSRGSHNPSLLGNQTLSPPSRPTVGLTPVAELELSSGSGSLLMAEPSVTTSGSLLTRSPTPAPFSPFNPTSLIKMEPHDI
HSF1, sequence (Q00613 whole entry): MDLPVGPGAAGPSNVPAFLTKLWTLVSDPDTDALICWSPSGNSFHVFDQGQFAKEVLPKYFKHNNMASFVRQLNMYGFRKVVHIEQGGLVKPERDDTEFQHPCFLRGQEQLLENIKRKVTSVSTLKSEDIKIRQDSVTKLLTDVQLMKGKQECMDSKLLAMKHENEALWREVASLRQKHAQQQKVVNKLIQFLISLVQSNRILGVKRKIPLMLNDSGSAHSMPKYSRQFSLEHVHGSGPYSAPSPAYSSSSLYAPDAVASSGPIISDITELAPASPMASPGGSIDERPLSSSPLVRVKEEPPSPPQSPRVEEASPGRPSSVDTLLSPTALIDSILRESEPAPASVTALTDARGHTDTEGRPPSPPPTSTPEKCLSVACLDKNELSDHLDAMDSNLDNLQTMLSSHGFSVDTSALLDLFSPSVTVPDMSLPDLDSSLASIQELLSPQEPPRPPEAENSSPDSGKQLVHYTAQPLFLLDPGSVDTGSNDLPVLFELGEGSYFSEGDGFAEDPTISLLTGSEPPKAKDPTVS
CRX, sequence (O43186 whole entry): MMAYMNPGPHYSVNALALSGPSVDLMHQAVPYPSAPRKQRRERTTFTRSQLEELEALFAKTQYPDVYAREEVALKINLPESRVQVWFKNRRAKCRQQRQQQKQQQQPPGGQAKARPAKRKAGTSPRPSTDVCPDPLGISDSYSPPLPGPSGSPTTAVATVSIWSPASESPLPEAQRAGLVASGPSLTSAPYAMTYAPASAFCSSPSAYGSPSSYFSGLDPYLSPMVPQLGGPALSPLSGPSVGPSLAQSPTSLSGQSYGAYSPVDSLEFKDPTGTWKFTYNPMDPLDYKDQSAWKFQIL
ETV6, sequence (P41212 whole entry): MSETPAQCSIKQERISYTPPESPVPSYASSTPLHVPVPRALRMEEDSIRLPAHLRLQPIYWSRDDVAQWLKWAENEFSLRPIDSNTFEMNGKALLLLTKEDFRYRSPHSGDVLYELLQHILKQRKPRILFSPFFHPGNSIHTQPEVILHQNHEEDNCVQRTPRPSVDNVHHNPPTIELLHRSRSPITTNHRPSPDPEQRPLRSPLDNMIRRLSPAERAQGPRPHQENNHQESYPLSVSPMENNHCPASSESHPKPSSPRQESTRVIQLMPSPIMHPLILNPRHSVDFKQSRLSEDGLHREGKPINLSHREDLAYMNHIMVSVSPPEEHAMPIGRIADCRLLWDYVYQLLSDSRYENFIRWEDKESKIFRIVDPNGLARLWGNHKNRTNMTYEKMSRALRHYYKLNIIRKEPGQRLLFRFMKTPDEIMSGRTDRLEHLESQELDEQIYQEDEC
ETV1, sequence (P50549 whole entry): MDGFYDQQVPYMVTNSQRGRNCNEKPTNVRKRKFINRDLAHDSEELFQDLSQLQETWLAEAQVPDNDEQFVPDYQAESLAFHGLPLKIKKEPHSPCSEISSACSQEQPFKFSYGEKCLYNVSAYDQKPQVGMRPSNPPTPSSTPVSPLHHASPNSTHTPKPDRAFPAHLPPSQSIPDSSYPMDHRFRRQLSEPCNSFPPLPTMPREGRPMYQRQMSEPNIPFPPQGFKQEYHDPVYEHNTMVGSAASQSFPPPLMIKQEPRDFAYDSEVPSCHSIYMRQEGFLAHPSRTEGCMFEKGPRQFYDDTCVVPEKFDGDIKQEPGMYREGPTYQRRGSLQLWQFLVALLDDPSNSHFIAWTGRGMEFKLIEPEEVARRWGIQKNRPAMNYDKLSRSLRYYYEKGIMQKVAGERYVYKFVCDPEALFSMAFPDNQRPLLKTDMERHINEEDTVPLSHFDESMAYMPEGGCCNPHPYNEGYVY
ETV5, sequence (P41161 whole entry): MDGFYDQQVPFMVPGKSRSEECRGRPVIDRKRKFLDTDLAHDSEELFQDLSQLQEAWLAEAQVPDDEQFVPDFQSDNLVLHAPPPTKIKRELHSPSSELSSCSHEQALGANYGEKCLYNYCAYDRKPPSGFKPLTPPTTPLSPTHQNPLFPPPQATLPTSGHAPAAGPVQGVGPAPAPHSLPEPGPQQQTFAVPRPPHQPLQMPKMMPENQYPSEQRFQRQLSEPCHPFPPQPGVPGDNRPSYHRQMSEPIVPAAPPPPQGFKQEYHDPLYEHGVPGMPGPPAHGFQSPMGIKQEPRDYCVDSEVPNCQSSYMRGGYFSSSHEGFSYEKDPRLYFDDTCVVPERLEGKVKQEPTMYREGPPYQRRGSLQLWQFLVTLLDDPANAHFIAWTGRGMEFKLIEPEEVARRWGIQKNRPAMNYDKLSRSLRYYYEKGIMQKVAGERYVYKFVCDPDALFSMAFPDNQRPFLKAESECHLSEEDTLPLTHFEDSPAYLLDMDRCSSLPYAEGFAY

## TTTACA
[1]
  binding signal: 1.2 fold enrichment (6-mer frequency, TF over GST control)
[2]
  binding signal: 1.19 fold enrichment (6-mer frequency, TF over GST control)
[3]
  binding signal: 1.32 fold enrichment (6-mer frequency, TF over GST control)
[4]
  binding signal: 1.19 fold enrichment (6-mer frequency, TF over GST control)
[5]
  binding signal: 1.26 fold enrichment (6-mer frequency, TF over GST control)
[6]
  binding signal: 1.32 fold enrichment (6-mer frequency, TF over GST control)
[7]
  binding signal: 1.26 fold enrichment (6-mer frequency, TF over GST control)
[8]
  binding signal: 1.4 fold enrichment (6-mer frequency, TF over GST control)
[9]
  binding signal: 1.55 fold enrichment (6-mer frequency, TF over GST control)
[10]
  binding signal: 1.3 fold enrichment (6-mer frequency, TF over GST control)
[11]
  binding signal: 1.28 fold enrichment (6-mer frequency, TF over GST control)
[12]
  binding signal: 1.23 fold enrichment (6-mer frequency, TF over GST control)
[13]
  binding signal: 1.25 fold enrichment (6-mer frequency, TF over GST control)
[14]
  binding signal: 1.15 fold enrichment (6-mer frequency, TF over GST control)
[15]
  binding signal: 1.22 fold enrichment (6-mer frequency, TF over GST control)
[16]
  binding signal: 1.22 fold enrichment (6-mer frequency, TF over GST control)
[17]
  binding signal: 1.22 fold enrichment (6-mer frequency, TF over GST control)
[18]
  binding signal: 1.17 fold enrichment (6-mer frequency, TF over GST control)
